For orientation: inhibition means the relative decrease from the control value, in per cent.

Structures are written as SMILES.

The values that follow come from ChEMBL document CHEMBL1961873, “Compounds: GSK PKIS; Assays: Nanosyn kinase panel” (2012).

Test [1] deals with Leukocyte tyrosine kinase receptor (Homo sapiens) (UniProt P29376). Particulars: at 1 µM.
Test [2] addresses Tyrosine-protein kinase Lyn (Homo sapiens) (UniProt P07948). The following applies: at 0.1 µM.
For test [3] the target is unchanged. Particulars: at 1 µM.
The target is the same in test [4]. Particulars: at 0.1 µM. The source holds these as a separate data set.
For test [5] the target is unchanged. Particulars: at 1 µM. The source holds these as a separate data set.
Test [6] addresses T1, Tyrosine-protein kinase Mer (Homo sapiens) (UniProt Q12866).
T1 sequence (whole entry): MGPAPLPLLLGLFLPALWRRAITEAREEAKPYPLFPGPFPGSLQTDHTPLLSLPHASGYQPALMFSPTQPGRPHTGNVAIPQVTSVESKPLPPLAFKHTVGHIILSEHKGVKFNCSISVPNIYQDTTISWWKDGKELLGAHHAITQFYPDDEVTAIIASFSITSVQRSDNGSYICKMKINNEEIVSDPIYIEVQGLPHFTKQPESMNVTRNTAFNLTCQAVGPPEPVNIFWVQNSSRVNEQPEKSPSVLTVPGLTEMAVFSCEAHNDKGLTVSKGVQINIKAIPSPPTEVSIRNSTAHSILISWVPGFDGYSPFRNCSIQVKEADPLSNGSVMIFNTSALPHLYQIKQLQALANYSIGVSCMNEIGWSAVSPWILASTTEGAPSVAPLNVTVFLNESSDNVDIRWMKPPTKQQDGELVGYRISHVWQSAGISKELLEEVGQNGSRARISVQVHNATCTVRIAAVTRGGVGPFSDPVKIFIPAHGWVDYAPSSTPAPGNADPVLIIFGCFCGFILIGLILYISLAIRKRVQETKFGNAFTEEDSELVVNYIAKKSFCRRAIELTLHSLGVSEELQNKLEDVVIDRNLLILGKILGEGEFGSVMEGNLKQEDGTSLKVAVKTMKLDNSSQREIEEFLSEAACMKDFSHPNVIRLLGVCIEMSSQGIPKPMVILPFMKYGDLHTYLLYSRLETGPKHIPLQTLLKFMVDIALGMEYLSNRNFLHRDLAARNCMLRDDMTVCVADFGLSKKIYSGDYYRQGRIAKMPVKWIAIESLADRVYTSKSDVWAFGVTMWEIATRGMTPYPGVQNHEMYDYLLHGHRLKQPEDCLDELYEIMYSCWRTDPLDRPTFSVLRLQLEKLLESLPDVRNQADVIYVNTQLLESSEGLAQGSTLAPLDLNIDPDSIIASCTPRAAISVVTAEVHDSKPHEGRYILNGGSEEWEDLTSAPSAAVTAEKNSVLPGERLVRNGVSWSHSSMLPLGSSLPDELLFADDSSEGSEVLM
Particulars: at 0.1 µM.

Test [7] concerns the target T1, Tyrosine-protein kinase Mer (Homo sapiens). The following applies: at 1 µM.
In test [8] the target is Hepatocyte growth factor receptor (Homo sapiens) (UniProt P08581). Particulars: at 0.1 µM.
The target is the same in test [9]. Particulars: at 1 µM.
The target of test [10] is T2, Muscle, skeletal receptor tyrosine-protein kinase (Homo sapiens) (UniProt O15146).
T2 sequence (whole entry): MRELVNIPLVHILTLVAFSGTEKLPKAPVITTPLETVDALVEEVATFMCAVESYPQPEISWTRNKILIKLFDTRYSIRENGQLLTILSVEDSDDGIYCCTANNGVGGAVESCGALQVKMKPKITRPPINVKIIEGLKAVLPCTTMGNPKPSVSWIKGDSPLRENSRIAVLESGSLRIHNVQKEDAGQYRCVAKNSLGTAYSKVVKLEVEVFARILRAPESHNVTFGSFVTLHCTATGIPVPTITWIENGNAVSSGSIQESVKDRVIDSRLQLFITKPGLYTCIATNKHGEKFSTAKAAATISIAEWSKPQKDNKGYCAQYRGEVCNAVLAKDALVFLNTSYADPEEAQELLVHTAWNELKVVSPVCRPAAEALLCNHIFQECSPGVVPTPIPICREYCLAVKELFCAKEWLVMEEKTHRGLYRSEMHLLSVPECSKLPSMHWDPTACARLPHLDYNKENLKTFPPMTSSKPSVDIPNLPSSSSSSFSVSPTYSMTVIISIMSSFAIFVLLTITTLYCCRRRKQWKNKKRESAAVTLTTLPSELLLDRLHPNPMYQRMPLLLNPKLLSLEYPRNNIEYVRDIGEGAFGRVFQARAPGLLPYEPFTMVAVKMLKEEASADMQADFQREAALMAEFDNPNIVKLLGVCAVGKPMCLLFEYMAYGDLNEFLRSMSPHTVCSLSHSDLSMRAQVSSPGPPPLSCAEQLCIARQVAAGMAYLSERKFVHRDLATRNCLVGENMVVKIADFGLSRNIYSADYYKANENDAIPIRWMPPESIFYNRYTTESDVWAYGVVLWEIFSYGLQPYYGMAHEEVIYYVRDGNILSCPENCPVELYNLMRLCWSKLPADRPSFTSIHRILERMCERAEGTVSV
Particulars: at 0.1 µM.

Test [11] concerns the target T2, Muscle, skeletal receptor tyrosine-protein kinase (Homo sapiens). Particulars: at 1 µM.
The target in test [12] is Platelet-derived growth factor receptor alpha (Homo sapiens) (UniProt P16234). The following applies: at 0.1 µM.
Platelet-derived growth factor receptor alpha (Homo sapiens), sequence (P16234 whole entry): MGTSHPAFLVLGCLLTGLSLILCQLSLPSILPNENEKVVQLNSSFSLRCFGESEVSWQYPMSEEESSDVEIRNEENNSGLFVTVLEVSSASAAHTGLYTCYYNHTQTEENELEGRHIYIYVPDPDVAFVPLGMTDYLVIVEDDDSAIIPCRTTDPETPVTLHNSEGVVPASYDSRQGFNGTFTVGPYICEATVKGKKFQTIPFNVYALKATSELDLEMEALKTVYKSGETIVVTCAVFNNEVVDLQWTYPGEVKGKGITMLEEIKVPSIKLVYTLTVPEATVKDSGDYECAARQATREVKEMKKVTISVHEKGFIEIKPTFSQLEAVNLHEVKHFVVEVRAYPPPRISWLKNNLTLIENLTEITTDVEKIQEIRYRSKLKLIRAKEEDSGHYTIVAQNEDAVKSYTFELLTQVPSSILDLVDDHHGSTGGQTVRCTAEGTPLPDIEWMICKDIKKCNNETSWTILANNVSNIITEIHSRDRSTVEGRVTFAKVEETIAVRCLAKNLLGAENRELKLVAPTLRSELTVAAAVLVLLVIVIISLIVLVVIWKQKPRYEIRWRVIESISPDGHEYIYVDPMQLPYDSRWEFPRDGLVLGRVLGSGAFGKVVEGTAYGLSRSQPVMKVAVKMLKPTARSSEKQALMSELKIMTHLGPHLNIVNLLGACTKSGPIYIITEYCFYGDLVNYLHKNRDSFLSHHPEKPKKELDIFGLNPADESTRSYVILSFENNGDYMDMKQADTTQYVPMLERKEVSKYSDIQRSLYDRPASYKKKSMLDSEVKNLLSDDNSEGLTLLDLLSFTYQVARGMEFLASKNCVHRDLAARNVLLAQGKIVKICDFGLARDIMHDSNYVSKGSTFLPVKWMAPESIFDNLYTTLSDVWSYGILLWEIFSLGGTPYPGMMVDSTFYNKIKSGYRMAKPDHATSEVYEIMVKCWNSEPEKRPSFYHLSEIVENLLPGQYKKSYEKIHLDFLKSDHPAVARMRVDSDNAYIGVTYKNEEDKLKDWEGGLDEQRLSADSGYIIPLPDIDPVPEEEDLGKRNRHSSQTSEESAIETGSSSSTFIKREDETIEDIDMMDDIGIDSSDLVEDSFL
Test [13] has the same target. Particulars: at 1 µM.
In test [14] the test system is Platelet-derived growth factor receptor alpha (Homo sapiens), P16234 [D842V]. The following applies: at 0.1 µM.
The test system is the same in test [15]. The following applies: at 1 µM.
Test [16] has as its system Platelet-derived growth factor receptor alpha (Homo sapiens), P16234 [T674I]. Particulars: at 0.1 µM.
For test [17] the test system is unchanged. The following applies: at 1 µM.
The subject of test [18] is Platelet-derived growth factor receptor alpha (Homo sapiens), P16234 [V561D]. Particulars: at 0.1 µM.
The test system is the same in test [19]. Particulars: at 1 µM.
Test [20] deals with Platelet-derived growth factor receptor beta (Homo sapiens) (UniProt P09619). Particulars: at 0.1 µM.
Platelet-derived growth factor receptor beta (Homo sapiens), sequence (P09619 whole entry): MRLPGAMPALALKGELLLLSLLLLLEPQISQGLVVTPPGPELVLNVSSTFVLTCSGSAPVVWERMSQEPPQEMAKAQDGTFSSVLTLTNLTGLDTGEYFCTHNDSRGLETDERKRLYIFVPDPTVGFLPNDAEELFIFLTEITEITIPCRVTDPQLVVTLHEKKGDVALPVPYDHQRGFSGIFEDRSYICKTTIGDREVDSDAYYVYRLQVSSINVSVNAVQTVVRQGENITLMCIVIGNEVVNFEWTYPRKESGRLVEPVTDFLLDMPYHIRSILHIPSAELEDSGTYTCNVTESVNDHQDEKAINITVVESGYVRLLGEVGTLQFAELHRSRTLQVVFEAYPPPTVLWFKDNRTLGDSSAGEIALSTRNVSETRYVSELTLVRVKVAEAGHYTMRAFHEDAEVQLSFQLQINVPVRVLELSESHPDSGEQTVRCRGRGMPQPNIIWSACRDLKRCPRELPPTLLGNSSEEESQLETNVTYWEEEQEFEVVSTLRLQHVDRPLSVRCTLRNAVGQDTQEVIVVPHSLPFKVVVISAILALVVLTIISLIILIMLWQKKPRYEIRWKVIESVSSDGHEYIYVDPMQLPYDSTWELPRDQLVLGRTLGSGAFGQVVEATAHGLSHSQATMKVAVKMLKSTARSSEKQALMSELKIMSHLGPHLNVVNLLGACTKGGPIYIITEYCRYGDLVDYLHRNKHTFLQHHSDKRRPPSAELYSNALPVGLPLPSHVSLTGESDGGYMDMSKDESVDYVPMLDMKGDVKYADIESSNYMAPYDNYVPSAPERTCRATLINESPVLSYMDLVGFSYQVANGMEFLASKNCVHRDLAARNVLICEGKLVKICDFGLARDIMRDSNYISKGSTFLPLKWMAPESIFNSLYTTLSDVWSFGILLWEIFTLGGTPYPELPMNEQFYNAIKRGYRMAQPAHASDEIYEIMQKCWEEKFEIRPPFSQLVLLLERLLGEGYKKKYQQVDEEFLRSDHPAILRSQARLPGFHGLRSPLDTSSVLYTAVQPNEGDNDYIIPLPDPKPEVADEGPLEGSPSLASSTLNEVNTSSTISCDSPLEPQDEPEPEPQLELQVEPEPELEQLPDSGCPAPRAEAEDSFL

Platelet-derived growth factor receptor alpha (Homo sapiens), P16234 [T674I], sequence (P16234 whole entry T674I): as the sequence (P16234 whole entry) above, with T674I counted along it
Tyrosine-protein kinase Lyn (Homo sapiens), sequence (P07948 2-512 limits assumed): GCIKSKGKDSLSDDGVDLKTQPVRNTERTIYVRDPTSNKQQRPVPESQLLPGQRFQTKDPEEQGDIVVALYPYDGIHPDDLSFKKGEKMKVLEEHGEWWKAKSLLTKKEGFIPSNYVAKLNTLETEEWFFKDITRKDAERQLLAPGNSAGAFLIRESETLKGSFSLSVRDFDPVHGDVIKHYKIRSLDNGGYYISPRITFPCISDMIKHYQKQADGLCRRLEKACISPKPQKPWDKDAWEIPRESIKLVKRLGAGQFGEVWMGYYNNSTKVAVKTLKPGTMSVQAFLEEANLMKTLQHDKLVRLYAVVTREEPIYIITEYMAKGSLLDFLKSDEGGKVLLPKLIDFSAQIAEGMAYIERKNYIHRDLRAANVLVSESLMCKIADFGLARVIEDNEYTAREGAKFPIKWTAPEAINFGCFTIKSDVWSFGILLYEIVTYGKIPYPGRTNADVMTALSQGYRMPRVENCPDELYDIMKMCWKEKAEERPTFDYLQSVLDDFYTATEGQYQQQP
Platelet-derived growth factor receptor alpha (Homo sapiens), P16234 [V561D], sequence (P16234 whole entry V561D): as the sequence (P16234 whole entry) above, with V561D counted along it

For the molecule `CCS(=O)(=O)c1ccc(OC)c(Nc2ncc(-c3cccc(-c4ccccc4F)c3)o2)c1`, the inhibition in test [1] worked out at 4.54%; in [2], 14.8%; in [3] it was 62.5%; in test [4] it was 10.6%; in [5], 55.8%; in test [6], 0.82%. The inhibition was 3% in test [7]; 2.87% in test [8]; 3.52% in [9]; 2.39% in test [10]; 5.48% in [11]; 10.8% in [12]. Moreover, the inhibition in test [13] was found to be 49.7%; in [14], 6.19%; in test [15], 32.1%; in test [16] it was 3.61%; in test [17], 6.31%; in [18], 18.5%. Also, the values for the inhibition in test [19] and in test [20] were 60.4% and 17.1%, respectively.

Turning to `FC(F)(F)c1cccc(Nc2nccc(-c3cnn4nc(-c5ccccc5)ccc34)n2)c1`, the inhibition is 0.52% in test [1]; 0.75% in test [2]; 3.22% in test [3]; 0.52% in test [4]; 2.95% in [5]; -0.58% in test [6]. Besides, the inhibition in test [7] was 0.62%; in test [8] it was -0.38%; in test [9], 0.28%; in [10], 1.03%; in [11] it was 0.42%; in test [12], 7.91%. Further, the inhibition in test [13] came to 42.6%; in [14], 4.44%; in [15], 33.6%; in test [16], 3.36%; in test [17], 9.98%; in test [18] it was 6.8%. Also, the inhibition worked out at 39.2% in [19] and 7.48% in test [20].

With `CCc1cccc(CC)c1/C=C/c1cncc(C(=O)NC)c1`, the inhibition in [1] was 0.4%; in test [2] it was 3.99%; in test [3], 5.8%; in test [4], 1.75%; in [5] it was 4.91%; in [6] it was -0.22%. Further, the inhibition is 4.08% in test [7]; -0.26% in [8]; 1.69% in [9]; 3.82% in test [10]; 0.76% in test [11]; 9.56% in [12]. Moreover, the inhibition in test [13] was 7.82%; in test [14] it was 0.6%; in test [15], 1.22%; in [16], 2.23%; in test [17] it was 2.91%; in [18], -0.14%. The inhibition in test [19] was determined as 3.75%; in [20], 7.91%.

`CN(c1ccc(NC(=O)Nc2c(Cl)cccc2Cl)cc1)c1ccnc(Nc2cccc(CS(C)(=O)=O)c2)n1`: the inhibition in test [1] stood at 1.45%; in test [2], 29.7%; in [3] it was 64.8%; in test [4], 27.1%; in test [5] it was 60.9%; in test [6] it was 14.6%. Moreover, the inhibition in test [7] is 29.6%; in [8], 80.8%; in test [9], 85%; in test [10], 72.8%; in test [11], 89.9%; in [12] it was 69.3%. The inhibition in [13] is 86.6%; in test [14] it was 6.78%; in test [15] it was 28.6%; in [16] it was 72.1%; in test [17] it was 97.5%; in test [18], 78.7%. Also, the values for the inhibition in [19] and in test [20] were 91.2% and 52.4%, respectively.

With `Fc1ccc(-c2ncn(C3CCNCC3)c2-c2ccnc(Oc3ccc(F)c(F)c3)n2)cc1`, the inhibition in test [1] amounted to 2.29%; in [2], 3.84%; in [3] it was 3.75%; in [4], 2.34%; in test [5], 2.48%; in [6], 1.13%. For the same molecule, the inhibition worked out at 1.39% in test [7]; 7.87% in test [8]; 4.17% in test [9]; 2.92% in [10]; 4.68% in test [11]; 11% in [12]. For the same molecule, the inhibition in test [13] came to 14.7%; in test [14], 2.91%; in [15], 3.42%; in [16], 1.08%; in test [17], 7.95%; in test [18] it was 2.26%. The inhibition in test [19] was 5.74%; in test [20], 5.46%.

Regarding `COc1ccc2cc(-c3c(-c4ccncc4)nc(-c4ccc([S+](C)[O-])cc4C)n3C)ccc2c1` (stereo not given), the inhibition in [1] was 2.92%; in test [2], 2%; in [3] it was 21.4%; in [4], 0.52%; in test [5], 16.8%; in [6], 0.82%. In addition, the inhibition was 9.89% in test [7]; -1.42% in test [8]; 3.32% in test [9]; 0.94% in [10]; 0.57% in [11]; 0.98% in [12]. Besides, the inhibition in test [13] was 12.4%; in [14], -0.45%; in test [15], 2.27%; in test [16], 0.22%; in test [17], 2.22%; in test [18], -2.47%. Besides, the inhibition in [19] is 5.84%; in test [20] it was 0.23%.
